# Test results from article PMC5540273 (PLoS ONE, 2017).
# Where “and” joins values, the source holds several entries; their conditions need not be identical. Identical values can stand only once. Like-named read-outs stand apart in the source and are kept apart here.
# How the values were obtained:
# BUB1 = details: concentration: 1 μM, replicates: in singlicate, n = 1
# CAMK1B = details: concentration: 1 μM, replicates: in singlicate, n = 1
# CAMK1D = details: concentration: 1 μM, replicates: in singlicate, n = 1
# CAMK1G = details: concentration: 1 μM, replicates: in singlicate, n = 1
# CAMK1 = details: concentration: 1 μM, replicates: in singlicate, n = 1
# CAMK2A = details: concentration: 1 μM, replicates: in singlicate, n = 1
# CAMK2B = details: concentration: 1 μM, replicates: in singlicate, n = 1
# CAMK2D = details: concentration: 1 μM, replicates: in singlicate, n = 1
# CAMK2G = details: concentration: 1 μM, replicates: in singlicate, n = 1
# CAMK4 = details: concentration: 1 μM, replicates: in singlicate, n = 1
# CAMKK1 = details: concentration: 1 μM, replicates: in singlicate, n = 1
# CAMKK2 = details: concentration: 1 μM, replicates: in singlicate, n = 1
# CASK = details: concentration: 1 μM, replicates: in singlicate, n = 1
# CDC2L1 = system: T1, CDC2L1; details: concentration: 1 μM, replicates: in singlicate, n = 1
# T1 construct: gene CDK11B
# CDC2L2 = details: concentration: 1 μM, replicates: in singlicate, n = 1
# CDC2L5 = system: T2, CDC2L5; details: concentration: 1 μM, replicates: in singlicate, n = 1
# T2 construct: gene CDK13
# CDK11 = system: T3, CDK11; details: concentration: 1 μM, replicates: in singlicate, n = 1
# T3 construct: gene CDK19
# CDK2 = details: concentration: 1 μM, replicates: in singlicate; n = 1
# CDK3 = details: concentration: 1 μM, replicates: in singlicate; n = 1
# CDK4-cyclinD1 = details: concentration: 1 μM, replicates: in singlicate, n = 1
# 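Also: KINOMEscan kinase panel screen.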
smiles,measurement,setting,value
O=C1NC(=O)C(N2CCc3ccccc32)=C1c1cccc(Cl)c1 [SB-408010],%Inh,BUB1,0%
same,%Inh,CAMK1B,0%
same,%Inh,CAMK1D,17%
same,%Inh,CAMK1G,0%
same,%Inh,CAMK1,24%
same,%Inh,CAMK2A,0%
same,%Inh,CAMK2B,0%
same,%Inh,CAMK2D,10%
same,%Inh,CAMK2G,0%
same,%Inh,CAMK4,1%
same,%Inh,CAMKK1,7%
same,%Inh,CAMKK2,0%
same,%Inh,CASK,0%
same,%Inh,CDC2L1,0%
same,%Inh,CDC2L2,5%
same,%Inh,CDC2L5,0%
same,%Inh,CDK11,0%
same,%Inh,CDK2,0%
same,%Inh,CDK3,0%
same,%Inh,CDK4-cyclinD1,0%
c1ccc(-c2cc(-c3c[nH]nc3-c3ccccn3)ccn2)cc1 [GW576604],%Inh,BUB1,34%
same,%Inh,CAMK1B,10%
same,%Inh,CAMK1D,14%
same,%Inh,CAMK1G,0%
same,%Inh,CAMK1,14%
same,%Inh,CAMK2A,0%
same,%Inh,CAMK2B,0%
same,%Inh,CAMK2D,10%
same,%Inh,CAMK2G,30%
same,%Inh,CAMK4,0%
same,%Inh,CAMKK1,5%
same,%Inh,CAMKK2,24%
same,%Inh,CASK,0%
same,%Inh,CDC2L1,0%
same,%Inh,CDC2L2,16%
same,%Inh,CDC2L5,0%
same,%Inh,CDK11,11%
same,%Inh,CDK2,13%
same,%Inh,CDK3,0%
same,%Inh,CDK4-cyclinD1,0%
CC(C)(CN)c1nc(-c2ccc(Cl)c(O)c2)c(-c2ccncc2)[nH]1.O=C(O)C(F)(F)F [SB-477794],%Inh,BUB1; 1 µM,100% and 98.2%
same,%Inh,CAMK1B; 1 µM,24% and 3%
same,%Inh,CAMK1D; 1 µM,10% and 9%
same,%Inh,CAMK1G,0%
same,%Inh,CAMK1; 1 µM,19% and 13%
same,%Inh,CAMK2A,0%
same,%Inh,CAMK2B,0%
same,%Inh,CAMK2D; 1 µM,11% and 0%
same,%Inh,CAMK2G; 1 µM,0% and 17%
same,%Inh,CAMK4,0%
same,%Inh,CAMKK1,0%
same,%Inh,CAMKK2; 1 µM,0% and 4%
same,%Inh,CASK; 1 µM,18% and 0%
same,%Inh,CDC2L1,0%
same,%Inh,CDC2L2; 1 µM,31% and 2%
same,%Inh,CDC2L5; 1 µM,0% and 30%
same,%Inh,CDK11,0%
same,%Inh,CDK2,0%
same,%Inh,CDK3,7%
same,%Inh,CDK4-cyclinD1; 1 µM,25% and 64%
Cc1nnc(-c2ccc(C)c(-c3ccc(C(=O)Nc4ccc(NS(C)(=O)=O)cc4)cc3)c2)o1 [GW702865],%Inh,BUB1,35%
same,%Inh,CAMK1B,10%
same,%Inh,CAMK1D,2%
same,%Inh,CAMK1G,0%
same,%Inh,CAMK1,4%
same,%Inh,CAMK2A,0%
same,%Inh,CAMK2B,1%
same,%Inh,CAMK2D,0%
same,%Inh,CAMK2G,0%
same,%Inh,CAMK4,0%
same,%Inh,CAMKK1,0%
same,%Inh,CAMKK2,0%
same,%Inh,CASK,23%
same,%Inh,CDC2L1,0%
same,%Inh,CDC2L2,8%
same,%Inh,CDC2L5,0%
same,%Inh,CDK11,0%
same,%Inh,CDK2,0%
same,%Inh,CDK3,1%
same,%Inh,CDK4-cyclinD1,36%
NS(=O)(=O)c1cccc(-c2ccc3nccc(-c4cccc(S(N)(=O)=O)c4)c3c2)c1 [GW867253],%Inh,BUB1,17%
same,%Inh,CAMK1B,0%
same,%Inh,CAMK1D,0%
same,%Inh,CAMK1G,0%
same,%Inh,CAMK1,0%
same,%Inh,CAMK2A,0%
same,%Inh,CAMK2B,0%
same,%Inh,CAMK2D,0%
same,%Inh,CAMK2G,0%
same,%Inh,CAMK4,0%
same,%Inh,CAMKK1,13%
same,%Inh,CAMKK2,19%
same,%Inh,CASK,30%
same,%Inh,CDC2L1,0%
same,%Inh,CDC2L2,0%
same,%Inh,CDC2L5,0%
same,%Inh,CDK11,13%
same,%Inh,CDK2,0%
same,%Inh,CDK3,22%
same,%Inh,CDK4-cyclinD1,0%
CN(C1=C(c2ccccc2)C(=O)NC1=O)c1ccccc1 [SB-334860],%Inh,BUB1,0%
same,%Inh,CAMK1B,34%
same,%Inh,CAMK1D,3%
same,%Inh,CAMK1G,0%
same,%Inh,CAMK1,6%
same,%Inh,CAMK2A,7%
same,%Inh,CAMK2B,11%
same,%Inh,CAMK2D,1%
same,%Inh,CAMK2G,3%
same,%Inh,CAMK4,0%
same,%Inh,CAMKK1,0%
same,%Inh,CAMKK2,16%
same,%Inh,CASK,17%
same,%Inh,CDC2L1,0%
same,%Inh,CDC2L2,14%
same,%Inh,CDC2L5,0%
same,%Inh,CDK11,8%
same,%Inh,CDK2,5%
same,%Inh,CDK3,8%
same,%Inh,CDK4-cyclinD1,0%
COc1cc(Nc2nccc(N3CCC(NC(=O)c4cccc(NC(C)=O)c4)C3)n2)cc(OC)c1OC (centres unmarked) [GSK1379754],%Inh,BUB1,0%
same,%Inh,CAMK1B,7%
same,%Inh,CAMK1D,27%
same,%Inh,CAMK1G,6%
same,%Inh,CAMK1,40%
same,%Inh,CAMK2A,0%
same,%Inh,CAMK2B,0%
same,%Inh,CAMK2D,0%
same,%Inh,CAMK2G,21%
same,%Inh,CAMK4,0%
same,%Inh,CAMKK1,0%
same,%Inh,CAMKK2,11%
same,%Inh,CASK,1%
same,%Inh,CDC2L1,0%
same,%Inh,CDC2L2,2%
same,%Inh,CDC2L5,0%
same,%Inh,CDK11,20%
same,%Inh,CDK2,2%
same,%Inh,CDK3,0%
same,%Inh,CDK4-cyclinD1,0%
[2H]C([2H])(c1cccc(C(F)(F)F)c1C)n1ccn2c(=O)nc(N3CCOCC3)cc12 [GSK2336394],%Inh,BUB1,52%
same,%Inh,CAMK1B,26%
same,%Inh,CAMK1D,0%
same,%Inh,CAMK1G,0%
same,%Inh,CAMK1,0%
same,%Inh,CAMK2A,0%
same,%Inh,CAMK2B,0%
same,%Inh,CAMK2D,7%
same,%Inh,CAMK2G,3%
same,%Inh,CAMK4,16%
same,%Inh,CAMKK1,0%
same,%Inh,CAMKK2,0%
same,%Inh,CASK,8%
same,%Inh,CDC2L1,0%
same,%Inh,CDC2L2,17%
same,%Inh,CDC2L5,0%
same,%Inh,CDK11,5%
same,%Inh,CDK2,0%
same,%Inh,CDK3,1%
same,%Inh,CDK4-cyclinD1,0%
NS(=O)(=O)c1cccc(-c2ccc3ncc(N4CCOCC4)nc3c2)c1 [GSK1535721],%Inh,BUB1,0%
same,%Inh,CAMK1B,7%
same,%Inh,CAMK1D,18%
same,%Inh,CAMK1G,15%
same,%Inh,CAMK1,12%
same,%Inh,CAMK2A,0%
same,%Inh,CAMK2B,2%
same,%Inh,CAMK2D,21%
same,%Inh,CAMK2G,17%
same,%Inh,CAMK4,0%
same,%Inh,CAMKK1,11%
same,%Inh,CAMKK2,12%
same,%Inh,CASK,1%
same,%Inh,CDC2L1,6%
same,%Inh,CDC2L2,34%
same,%Inh,CDC2L5,0%
same,%Inh,CDK11,7%
same,%Inh,CDK2,0%
same,%Inh,CDK3,0%
same,%Inh,CDK4-cyclinD1,0%
NCCNS(=O)(=O)c1ccc(-c2ccnc3[nH]ccc23)cc1 [GSK977617],%Inh,BUB1; 1 µM,69% and 81%
same,%Inh,CAMK1B; 1 µM,52% and 70%
same,%Inh,CAMK1D; 1 µM,78% and 72%
same,%Inh,CAMK1G; 1 µM,44% and 21%
same,%Inh,CAMK1; 1 µM,58% and 42%
same,%Inh,CAMK2A; 1 µM,16% and 6%
same,%Inh,CAMK2B; 1 µM,2% and 0%
same,%Inh,CAMK2D; 1 µM,42% and 23%
same,%Inh,CAMK2G; 1 µM,42% and 20%
same,%Inh,CAMK4; 1 µM,59% and 44%
same,%Inh,CAMKK1; 1 µM,31% and 9%
same,%Inh,CAMKK2; 1 µM,37% and 16%
same,%Inh,CASK; 1 µM,19% and 21%
same,%Inh,CDC2L1; 1 µM,0% and 14%
same,%Inh,CDC2L2; 1 µM,13% and 15%
same,%Inh,CDC2L5,0%
same,%Inh,CDK11; 1 µM,9% and 0%
same,%Inh,CDK2,0%
same,%Inh,CDK3,0%
same,%Inh,CDK4-cyclinD1,0%
